Measurements published in PubChem BioAssay AID1159580 (chemical genetic matrix, 2015).
Hit rate of the full screen: of about 5,500 compounds, about 2,000 (36%) were called active. Another 18% or so got no clear call; they are omitted. No stated cut-off is given here; in the data, active means normalized growth mostly below about 0.91 (no sharp cut-off); inconclusive means no clear call, values can overlap the other calls; inactive means mostly above about 0.92. Some of the results follow.

Assay: chemical genetic growth profiling, strain panel (AID 1159580);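 further: tested at 20 µM; growth read once vehicle control cultures reached saturation at 30 °C; 1 = growth at the plate median or of vehicle wells; lower values mean less growth of the strain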
Details: S. cerevisiae deletion strains, growth OD

Measured: normalized growth

NC(N)=NC(=O)Cc1c(Cl)cccc1Cl
inactive: locus YAL013W, strain DEP1, active compounds read low 1.01 | locus YAL040C, strain CLN3, active compounds read low 0.979 | locus YCL061C, strain MRC1 (second series), active compounds read low 1 | locus YDR150W, strain NUM1, active compounds read low 0.997 | locus YDR363W, strain ESC2, active compounds read low 0.997 | locus YER002W, strain NOP16, active compounds read low 1.04 | locus YJR075W, strain HOC1, active compounds read low 1 | locus YNL175C, strain NOP13, active compounds read low 0.996 | locus YNL197C, strain WHI3, active compounds read low 1.02 | locus YNL224C, strain SQS1, active compounds read low 0.971 | locus YOR083W, strain WHI5 (second series), active compounds read low 1.01 | locus YPL241C, strain CIN2, active compounds read low 1
